From PubChem BioAssay (EPA / NIEHS)
Calls of active or inactive are those of the source. The calls were made as follows: active = hit-call score of the fitted dose curve at least 0.9, where 1 is the maximum; inactive = score below 0.9.

Key:
[1] = read-out: Tissue plasminogen activator (tPA), PLAT (gene 5327); assay: BSK_BE3C_tPA: BioMAP Diversity Plus: BE3C Assay for Tissue plasminogen activator (tPA) Biomarker Activity (AID 2283041); conditions: primary human bronchial epithelial cells; actives raise or lower the signal
Procedure, shortened: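 Bidirectional curve fitting relative to DMSO defined activity, with tPA detected by ELISA in chemically treated human bronchial epithelial primary cells at 24 hours.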

[2] = read-out: Interleukin-8 (IL8), CXCL8 (gene 3576); assay: BSK_CASM3C_IL8: BioMAP Diversity Plus: CASM3C Assay for Interleukin-8 (IL8) Biomarker Activity (AID 2283042); conditions: primary human coronary artery smooth muscle cells; actives raise or lower the signal;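 also: IL-8 protein level quantified by ELISA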
[3] = read-out: Human Leukocyte Antigen - DR isotype (HLADR), HLA-DRA (gene 3122); assay: BSK_CASM3C_HLADR: BioMAP Diversity Plus: CASM3C Assay for Human Leukocyte Antigen - DR isotype (HLADR) Biomarker Activity (AID 2283043); conditions: primary human coronary artery smooth muscle cells; actives raise or lower the signal;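 also: cell-surface HLA-DR protein level quantified by ELISA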
[4] = read-out: Macrophage colony-stimulating factor (MCSF), CSF1 (gene 1435); assay: BSK_CASM3C_MCSF: BioMAP Diversity Plus: CASM3C Assay for Macrophage colony-stimulating factor (MCSF) Biomarker Activity (AID 2283044); conditions: primary human coronary artery smooth muscle cells; actives raise or lower the signal;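 also: M-CSF protein amount quantified by ELISA after 24 h exposure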
[5] = read-out: Low-density lipoprotein receptor (LDLR), LDLR (gene 3949); assay: BSK_CASM3C_LDLR: BioMAP Diversity Plus: CASM3C Assay for Low-density lipoprotein receptor (LDLR) Biomarker Activity (AID 2283045); conditions: primary human coronary artery smooth muscle cells; actives raise or lower the signal;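 also: LDLR protein level on the cell surface quantified by ELISA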
[6] = read-out: Monocyte Chemoattractant Protein-1 (MCP1), CCL2 (gene 6347); assay: BSK_CASM3C_MCP1: BioMAP Diversity Plus: CASM3C Assay for Monocyte Chemoattractant Protein-1 (MCP1) Biomarker Activity (AID 2283046); conditions: primary human coronary artery smooth muscle cells; actives raise or lower the signal;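 also: MCP-1 level quantified by ELISA 24 h after dosing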
[7] = BSK_CASM3C_Proliferation: Cell Proliferation Assessment in the BioMAP Diversity Plus: CASM3C Assay (AID 2283047); conditions: primary human coronary artery smooth muscle cells;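 also: sulforhodamine B total protein stain as relative cell number at 560 nm; sub-confluent cells exposed 48 h before staining; fitted both ways against DMSO so gain or loss of cell number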
[8] = read-out: Monokine induced gamma interferon (MIG), CXCL9 (gene 4283); assay: BSK_CASM3C_MIG: BioMAP Diversity Plus: CASM3C Assay for Monokine induced gamma interferon (MIG) Biomarker Activity (AID 2283048); conditions: primary human coronary artery smooth muscle cells; actives raise or lower the signal;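 also: MIG protein level measured by ELISA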
[9] = read-out: serum amyloid A (SAA), SAA1 (gene 6288); assay: BSK_CASM3C_SAA: BioMAP Diversity Plus: CASM3C Assay for serum amyloid A (SAA) Biomarker Activity (AID 2283049); conditions: primary human coronary artery smooth muscle cells; actives raise or lower the signal;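 also: SAA protein level quantified by ELISA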
[10] = BSK_CASM3C_SRB: Viability Assessment in the BioMAP Diversity Plus: CASM3C Assay (AID 2283050); conditions: primary human coronary artery smooth muscle cells;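 also: total protein by SRB staining as cytotoxicity measure in parallel cultures; cells exposed to compound for 24 h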
[11] = read-out: Thrombomodulin, THBD (gene 7056); assay: BSK_CASM3C_Thrombomodulin: BioMAP Diversity Plus: CASM3C Assay for Thrombomodulin Biomarker Activity (AID 2283051); conditions: primary human coronary artery smooth muscle cells; actives raise or lower the signal;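 also: thrombomodulin protein level measured by ELISA 24 h after dosing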
[12] = read-out: Tissue Factor, F3 (gene 2152); assay: BSK_CASM3C_TissueFactor: BioMAP Diversity Plus: CASM3C Assay for Tissue Factor Biomarker Activity (AID 2283052); conditions: primary human coronary artery smooth muscle cells; actives raise or lower the signal;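 also: cell surface tissue factor protein level read by ELISA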
[13] = read-out: Interferon-gamma inducible Protein 10 (IP10), CXCL10 (gene 3627); assay: BSK_hDFCGF_IP10: BioMAP Diversity Plus: hDFCGF Assay for Interferon-gamma inducible Protein 10 (IP10) Biomarker Activity (AID 2283053); conditions: primary human foreskin fibroblasts; actives raise or lower the signal
Procedure, shortened: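 IP-10 levels, quantified by ELISA, are taken from human foreskin fibroblast cultures 24 h after chemical treatment, with DMSO serving as negative control and baseline for bidirectional analysis.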

[14] = read-out: Urokinase-type plasminogen activator receptor (uPAR), PLAUR (gene 5329); assay: BSK_CASM3C_uPAR: BioMAP Diversity Plus: CASM3C Assay for Urokinase-type plasminogen activator receptor (uPAR) Biomarker Activity (AID 2283054); conditions: primary human coronary artery smooth muscle cells; actives raise or lower the signal;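 also: cell-surface uPAR protein level quantified by ELISA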
[15] = read-out: Vascular cell adhesion molecule 1 (VCAM1), VCAM1 (gene 7412); assay: BSK_CASM3C_VCAM1: BioMAP Diversity Plus: CASM3C Assay for Vascular cell adhesion molecule 1 (VCAM1) Biomarker Activity (AID 2283055); conditions: primary human coronary artery smooth muscle cells; actives raise or lower the signal;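 also: VCAM-1 protein level quantified by ELISA on the cells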
[16] = read-out: Collagen III, COL3A1 (gene 1281); assay: BSK_hDFCGF_CollagenIII: BioMAP Diversity Plus: hDFCGF Assay for Collagen III Biomarker Activity (AID 2283056); conditions: primary human foreskin fibroblasts; actives raise or lower the signal
Procedure, shortened: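 Response relative to DMSO, fitted in both directions, reflects ELISA-measured collagen III in human primary skin fibroblasts 24 h after compound addition.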

[17] = read-out: Epidermal growth factor receptor (EGFR), EGFR (gene 1956); assay: BSK_hDFCGF_EGFR: BioMAP Diversity Plus: hDFCGF Assay for Epidermal growth factor receptor (EGFR) Biomarker Activity (AID 2283057); conditions: primary human foreskin fibroblasts; actives raise or lower the signal
Procedure, shortened: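 Measured by ELISA: EGFR levels on primary human foreskin fibroblasts 24 h after chemical treatment, analysed relative to DMSO with bidirectional fitting.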

[18] = read-out: Interleukin-8 (IL8), CXCL8 (gene 3576); assay: BSK_hDFCGF_IL8: BioMAP Diversity Plus: hDFCGF Assay for Interleukin-8 (IL8) Biomarker Activity (AID 2283058); conditions: primary human foreskin fibroblasts; actives raise or lower the signal
Procedure, shortened: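 Fibroblast monolayers (human foreskin, hDFCGF) received test chemical for 24 h before ELISA detection of IL-8; either increases or decreases relative to DMSO count as activity.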

[19] = BSK_hDFCGF_Proliferation: Cell Proliferation Assessment in the BioMAP Diversity Plus: hDFCGF Assay (AID 2283059); conditions: primary human foreskin fibroblasts;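 also: curves fitted for both rise and fall of signal versus DMSO baseline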
Procedure, shortened: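 Primary human foreskin fibroblasts, sub-confluent; […]; 10% TCA fix, 0.1% SRB stain, A560 total protein. Gain/loss fitted bidirectionally vs DMSO control.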

[20] = read-out: Macrophage colony-stimulating factor (MCSF), CSF1 (gene 1435); assay: BSK_hDFCGF_MCSF: BioMAP Diversity Plus: hDFCGF Assay for Macrophage colony-stimulating factor (MCSF) Biomarker Activity (AID 2283060); conditions: primary human foreskin fibroblasts; actives raise or lower the signal
Procedure, shortened: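 fibroblasts (human foreskin, primary), 24 h post-dose; M-CSF by ELISA; bidirectional fit, DMSO = baseline.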

Measured: AC50

Cc1cc(N=Nc2ccccc2C)ccc1N
active: [7] 23.6 µM | [11] 10.7 µM | [13] 29.9 µM | [16] 20 µM | [19] 9.37 µM | [20] 28.3 µM
inactive: all other assays above

CCCCC(CC)COC(=O)c1ccc(C(=O)OCC(CC)CCCC)c(C(=O)OCC(CC)CCCC)c1 (stereo not drawn)
inactive: all assays above

c1ccc(N=Nc2ccccc2)cc1
inactive: all assays above

CCCCOC(=O)c1ccccc1C(=O)OCc1ccccc1
active: [11] 20 µM | [16] 13 µM | [20] 11.8 µM
inactive: all other assays above

CN(C)[C@@H]1C(=O)C(C(N)=O)=C(O)[C@@]2(O)C(=O)C3=C(O)c4c(O)cccc4[C@@](C)(O)[C@H]3C[C@@H]12
active: [19] 22.9 µM
inactive: all other assays above

O=P(OCCCl)(OCCCl)OCCCl
not listed: [19]
inactive: all other assays above

[As]#[In]
inactive: all assays above

[O-][Cl+]O
inactive: all assays above

CO[C@@H]1[C@H](OC(=O)NC(=O)CCl)CC[C@]2(CO2)[C@H]1[C@@]1(C)O[C@@H]1CC=C(C)C
active: [1] 7.73 µM | [3] 8.37 µM | [7] 1.99 µM | [13] 5.48 µM | [15] 6.2 µM | [16] 2.63 µM | [17] 9.51 µM | [18] 11.5 µM | [20] 6.58 µM
not listed: [19]
inactive: all other assays above

Nc1ccc(Oc2ccc(N)cc2)cc1
active: [19] 4.11 µM
inactive: all other assays above

OCCCl
inactive: all assays above

CCCCCCCCOC(=O)c1ccc(C(=O)OCCCCCCCC)c(C(=O)OCCCCCCCC)c1
inactive: all assays above

Nc1ccc([N+](=O)[O-])cc1
active: [19] 20 µM
inactive: all other assays above
